# The supplement of paper PMC10849652
# The full data set covers some 8,800 targets. This sample favours those with a hit. About 0.5% of all pairs of compound and target were hits. Unmarked numbers belong to inactive results.
# How the values were obtained:
# Assay in all cases: log2 fold change, soluble protein after heating vs DMSO (PISA); higher = thermal stabilisation; K562 lysate, 10 uM; active = over 0.2 and 3.5 SD of the protein, either way, in both replicates (recomputed)
# nilotinib = compound: Cc1cn(-c2cc(NC(=O)c3ccc(C)c(Nc4nccc(-c5cccnc5)n4)c3)cc(C(F)(F)F)c2)cn1 [nilotinib]
# Method in brief: (§1)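 Pellets of K562 cells were dounce-homogenised in PBS pH 7.4 with 1 mM MgCl2, and the crude extract was held at 1 mg/mL protein for a 30 min treatment with 10 μM compound. Aliquots were heated for 3 min over 48°C-58°C and pooled before NP-40 was added to 0.5% at 4°C. The supernatant from 21,000xg for 90 min was quantified by TMTpro 16plex LC-MS/MS with channel sums equalised. Values are reported from duplicates as log-two fold change in thermal stability relative to solvent controls.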
# [1] = compound: Cc1nc(Nc2n[nH]c3c2CN(C(=O)N[C@H](CN(C)C)c2ccccc2)C3(C)C)c2sccc2n1
# Method in brief: as §1
# dasatinib = compound: Cc1nc(Nc2ncc(C(=O)Nc3c(C)cccc3Cl)s2)cc(N2CCN(CCO)CC2)n1 [dasatinib]
# Method in brief: as §1
# [2] = compound: Cc1ncc(-c2ccnc(Nc3ccc(S(C)(=O)=O)cc3)n2)n1C(C)C
# Method in brief: as §1
# [3] = compound: Cn1cc(-c2ccc3c(c2)CCN3C(=O)Cc2cccc(C(F)(F)F)c2)c2c(N)ncnc21
# Method in brief: as §1
# quisinostat = compound: Cn1cc(CNCC2CCN(c3ncc(C(=O)NO)cn3)CC2)c2ccccc21 [quisinostat]
# Method in brief: as §1
# tipifarnib = compound: Cn1cncc1[C@@](N)(c1ccc(Cl)cc1)c1ccc2c(c1)c(-c1cccc(Cl)c1)cc(=O)n2C [tipifarnib]
# Method in brief: as §1
# [4] = compound: NC(=O)Nc1cc(-c2cccc(F)c2)sc1C(=O)N[C@H]1CCCNC1
# Method in brief: as §1
# [5] = compound: NC(=O)c1cnc(N[C@@H]2CCCC[C@@H]2N)nc1Nc1cccc(-n2nccn2)c1
# Method in brief: as §1
# [6] = compound: NC1(c2ccc(-c3nc4ccn5c(=O)[nH]nc5c4cc3-c3ccccc3)cc2)CCC1
# Method in brief: as §1
# [7] = compound: NCC(=O)Nc1ccc(-n2nc(C(F)(F)F)cc2-c2ccc3c(ccc4ccccc43)c2)cc1
# Method in brief: as §1
# vorinostat = compound: O=C(CCCCCCC(=O)Nc1ccccc1)NO [vorinostat]
# Method in brief: as §1
# silmitasertib = compound: O=C(O)c1ccc2c(c1)nc(Nc1cccc(Cl)c1)c1ccncc12 [silmitasertib]
# Method in brief: as §1
# [8] = compound: O=C1NC(=O)C(c2cnc3ccccn23)=C1c1cn2c3c(cc(F)cc13)CN(C(=O)N1CCCCC1)CC2
# Method in brief: as §1
# entospletinib = compound: c1cn2cc(-c3ccc4cn[nH]c4c3)nc(Nc3ccc(N4CCOCC4)cc3)c2n1 [entospletinib]
# Method in brief: as §1
# Chain of UniProt Q6P1M9 (Q6P1M9 whole entry, looked up): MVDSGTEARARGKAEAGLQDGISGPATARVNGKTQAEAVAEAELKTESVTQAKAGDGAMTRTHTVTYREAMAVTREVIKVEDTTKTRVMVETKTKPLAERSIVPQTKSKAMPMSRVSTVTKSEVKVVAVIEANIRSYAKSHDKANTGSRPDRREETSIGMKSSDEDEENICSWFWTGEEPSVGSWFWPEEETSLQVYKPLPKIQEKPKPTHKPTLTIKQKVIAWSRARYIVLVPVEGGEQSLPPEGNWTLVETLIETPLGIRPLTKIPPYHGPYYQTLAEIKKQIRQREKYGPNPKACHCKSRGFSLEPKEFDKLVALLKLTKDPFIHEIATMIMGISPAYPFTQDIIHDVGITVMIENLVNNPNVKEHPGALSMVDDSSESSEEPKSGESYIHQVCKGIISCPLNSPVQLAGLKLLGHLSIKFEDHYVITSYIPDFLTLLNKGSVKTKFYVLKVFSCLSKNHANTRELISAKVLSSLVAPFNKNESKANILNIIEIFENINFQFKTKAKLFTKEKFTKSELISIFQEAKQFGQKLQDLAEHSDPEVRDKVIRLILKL
# Chain of UniProt P14621 (P14621 whole entry, looked up): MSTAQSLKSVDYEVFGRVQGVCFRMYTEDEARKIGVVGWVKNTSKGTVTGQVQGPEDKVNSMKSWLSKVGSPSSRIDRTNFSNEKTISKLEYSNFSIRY
# Chain of UniProt Q7L211 (Q7L211 whole entry, looked up): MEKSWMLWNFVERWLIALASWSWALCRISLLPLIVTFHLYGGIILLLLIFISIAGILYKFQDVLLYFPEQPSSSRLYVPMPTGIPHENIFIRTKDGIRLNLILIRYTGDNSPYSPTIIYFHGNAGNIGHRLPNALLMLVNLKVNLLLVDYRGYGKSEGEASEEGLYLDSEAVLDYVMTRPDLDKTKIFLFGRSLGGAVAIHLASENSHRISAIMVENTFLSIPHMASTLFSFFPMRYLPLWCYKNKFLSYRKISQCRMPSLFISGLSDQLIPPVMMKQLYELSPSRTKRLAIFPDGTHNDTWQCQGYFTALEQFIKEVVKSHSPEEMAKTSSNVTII
# Chain of UniProt P00519 (P00519 whole entry, looked up): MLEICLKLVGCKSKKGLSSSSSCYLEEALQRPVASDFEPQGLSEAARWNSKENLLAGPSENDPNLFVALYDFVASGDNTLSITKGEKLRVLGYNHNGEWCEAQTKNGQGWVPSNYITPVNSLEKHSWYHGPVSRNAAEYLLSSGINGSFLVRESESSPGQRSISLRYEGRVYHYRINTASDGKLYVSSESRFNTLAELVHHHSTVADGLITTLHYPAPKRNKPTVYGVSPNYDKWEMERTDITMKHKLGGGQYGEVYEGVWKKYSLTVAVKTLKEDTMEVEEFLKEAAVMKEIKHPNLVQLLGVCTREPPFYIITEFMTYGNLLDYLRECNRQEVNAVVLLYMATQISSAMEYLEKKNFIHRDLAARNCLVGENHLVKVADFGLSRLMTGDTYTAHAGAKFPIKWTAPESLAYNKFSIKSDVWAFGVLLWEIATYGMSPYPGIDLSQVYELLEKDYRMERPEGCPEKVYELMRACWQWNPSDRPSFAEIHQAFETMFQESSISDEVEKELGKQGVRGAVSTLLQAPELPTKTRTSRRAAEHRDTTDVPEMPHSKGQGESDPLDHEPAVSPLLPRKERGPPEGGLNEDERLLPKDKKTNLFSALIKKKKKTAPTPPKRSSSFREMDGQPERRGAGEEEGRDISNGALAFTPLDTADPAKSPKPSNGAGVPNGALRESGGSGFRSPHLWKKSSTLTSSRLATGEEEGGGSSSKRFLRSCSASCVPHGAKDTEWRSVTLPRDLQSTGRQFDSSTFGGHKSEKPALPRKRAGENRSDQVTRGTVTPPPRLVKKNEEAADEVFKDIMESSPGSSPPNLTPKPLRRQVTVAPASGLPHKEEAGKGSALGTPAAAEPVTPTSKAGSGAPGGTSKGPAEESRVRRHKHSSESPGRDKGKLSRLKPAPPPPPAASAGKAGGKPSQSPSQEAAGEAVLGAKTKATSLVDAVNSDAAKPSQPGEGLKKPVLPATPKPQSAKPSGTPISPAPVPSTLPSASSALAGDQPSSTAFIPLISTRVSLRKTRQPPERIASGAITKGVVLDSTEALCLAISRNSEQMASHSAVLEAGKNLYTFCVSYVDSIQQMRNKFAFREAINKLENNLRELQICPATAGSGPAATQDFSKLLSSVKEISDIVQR
# Chain of UniProt Q9BRQ8 (Q9BRQ8 whole entry, looked up): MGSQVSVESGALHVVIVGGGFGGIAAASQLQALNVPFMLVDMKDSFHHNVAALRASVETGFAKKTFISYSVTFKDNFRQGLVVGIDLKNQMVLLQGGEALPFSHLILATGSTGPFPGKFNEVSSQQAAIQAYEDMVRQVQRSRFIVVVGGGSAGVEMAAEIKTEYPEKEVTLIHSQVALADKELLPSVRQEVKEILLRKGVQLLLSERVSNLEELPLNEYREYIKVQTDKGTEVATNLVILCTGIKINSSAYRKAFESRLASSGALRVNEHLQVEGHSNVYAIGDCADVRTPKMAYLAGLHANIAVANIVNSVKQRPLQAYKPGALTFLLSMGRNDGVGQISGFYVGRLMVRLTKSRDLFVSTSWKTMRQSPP
# Chain of UniProt O15440 (O15440 whole entry, looked up): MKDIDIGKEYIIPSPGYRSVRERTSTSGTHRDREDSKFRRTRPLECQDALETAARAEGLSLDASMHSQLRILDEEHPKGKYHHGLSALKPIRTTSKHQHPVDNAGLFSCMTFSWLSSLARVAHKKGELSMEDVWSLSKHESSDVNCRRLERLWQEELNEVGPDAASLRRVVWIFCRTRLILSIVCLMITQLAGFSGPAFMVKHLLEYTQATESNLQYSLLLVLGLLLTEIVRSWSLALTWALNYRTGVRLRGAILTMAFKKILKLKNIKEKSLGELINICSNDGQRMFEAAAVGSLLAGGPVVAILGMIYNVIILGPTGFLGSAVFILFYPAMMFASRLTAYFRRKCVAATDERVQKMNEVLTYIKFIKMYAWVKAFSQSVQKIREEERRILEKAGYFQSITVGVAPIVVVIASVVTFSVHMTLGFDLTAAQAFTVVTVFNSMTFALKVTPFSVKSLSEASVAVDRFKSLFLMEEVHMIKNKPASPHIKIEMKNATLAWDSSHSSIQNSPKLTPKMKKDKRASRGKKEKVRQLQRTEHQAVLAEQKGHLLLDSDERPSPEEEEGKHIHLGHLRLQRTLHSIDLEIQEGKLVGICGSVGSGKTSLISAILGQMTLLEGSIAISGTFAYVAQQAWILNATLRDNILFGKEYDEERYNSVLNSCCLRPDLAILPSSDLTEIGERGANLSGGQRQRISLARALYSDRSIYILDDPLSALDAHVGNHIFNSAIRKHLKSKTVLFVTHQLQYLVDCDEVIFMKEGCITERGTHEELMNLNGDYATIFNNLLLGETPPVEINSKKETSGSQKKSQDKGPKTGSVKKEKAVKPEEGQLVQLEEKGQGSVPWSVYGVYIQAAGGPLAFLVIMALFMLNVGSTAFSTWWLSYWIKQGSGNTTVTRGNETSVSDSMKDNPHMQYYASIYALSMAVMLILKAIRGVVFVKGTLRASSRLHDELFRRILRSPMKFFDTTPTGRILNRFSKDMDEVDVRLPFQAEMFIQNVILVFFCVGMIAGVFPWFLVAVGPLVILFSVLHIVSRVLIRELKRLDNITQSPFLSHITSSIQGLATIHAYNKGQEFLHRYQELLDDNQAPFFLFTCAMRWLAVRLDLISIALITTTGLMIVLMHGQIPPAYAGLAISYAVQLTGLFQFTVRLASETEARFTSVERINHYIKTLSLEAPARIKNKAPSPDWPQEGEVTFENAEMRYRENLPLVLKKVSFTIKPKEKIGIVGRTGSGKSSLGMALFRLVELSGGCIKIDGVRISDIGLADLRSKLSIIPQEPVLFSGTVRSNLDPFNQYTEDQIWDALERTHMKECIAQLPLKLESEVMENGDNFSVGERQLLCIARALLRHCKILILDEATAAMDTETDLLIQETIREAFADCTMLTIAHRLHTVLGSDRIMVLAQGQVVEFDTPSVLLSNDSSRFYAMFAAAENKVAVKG
# Chain of UniProt Q8N8A2 (Q8N8A2 whole entry, looked up): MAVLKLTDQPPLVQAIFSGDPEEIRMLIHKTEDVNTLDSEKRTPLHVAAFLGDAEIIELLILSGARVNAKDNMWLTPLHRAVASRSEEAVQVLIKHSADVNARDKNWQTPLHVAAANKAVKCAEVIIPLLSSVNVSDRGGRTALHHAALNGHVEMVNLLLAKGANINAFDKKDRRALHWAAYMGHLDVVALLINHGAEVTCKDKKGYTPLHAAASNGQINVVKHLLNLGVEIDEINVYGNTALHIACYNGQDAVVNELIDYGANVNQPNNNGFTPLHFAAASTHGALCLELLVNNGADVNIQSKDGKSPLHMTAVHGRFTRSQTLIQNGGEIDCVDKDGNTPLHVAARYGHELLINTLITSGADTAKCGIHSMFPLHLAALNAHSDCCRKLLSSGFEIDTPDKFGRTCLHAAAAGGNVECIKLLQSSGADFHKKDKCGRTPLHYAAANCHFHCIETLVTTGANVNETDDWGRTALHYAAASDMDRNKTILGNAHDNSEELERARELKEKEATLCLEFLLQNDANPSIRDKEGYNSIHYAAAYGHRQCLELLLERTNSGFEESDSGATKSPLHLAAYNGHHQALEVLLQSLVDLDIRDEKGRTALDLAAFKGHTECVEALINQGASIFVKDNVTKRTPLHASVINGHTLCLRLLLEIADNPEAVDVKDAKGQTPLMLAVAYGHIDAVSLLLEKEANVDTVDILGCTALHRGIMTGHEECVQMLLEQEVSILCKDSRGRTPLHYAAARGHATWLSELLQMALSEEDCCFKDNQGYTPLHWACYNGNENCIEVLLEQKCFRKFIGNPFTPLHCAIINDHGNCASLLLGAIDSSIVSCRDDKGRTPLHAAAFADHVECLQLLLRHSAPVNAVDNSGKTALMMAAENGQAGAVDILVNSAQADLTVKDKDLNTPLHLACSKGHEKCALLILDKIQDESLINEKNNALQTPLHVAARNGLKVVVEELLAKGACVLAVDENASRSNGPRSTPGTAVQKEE
Target,log2 fold change (nilotinib),log2 fold change [1],log2 fold change (dasatinib),log2 fold change [2],log2 fold change [3],log2 fold change (quisinostat),log2 fold change (tipifarnib),log2 fold change [4],log2 fold change [5],log2 fold change [6],log2 fold change [7],log2 fold change (vorinostat),log2 fold change (silmitasertib),log2 fold change [8],log2 fold change (entospletinib)
ARMC6 (UniProt Q6NXE6),-0.001,-0.006,-0.055,-0.017,0.013,-0.057,0,0.094,0.017,-0.031,-0.011,-0.422 (active),0.02,-0.006,0.011
ARL1 (UniProt P40616),0.092,-0.074,0.026,-0.118,-0.016,-0.082,-0.268,0.01,-0.001,0.005,0.017,-0.293 (active),-0.048,0.027,0.034
ARMCX3 (UniProt Q9UH62),0.023,-0.028,-0.107,-0.003,0.067,-0.057,-0.008,0.04,0.008,-0.002,0.042,-0.279 (active),0.036,-0.024,0.047
AIFM2 (UniProt Q9BRQ8),0.057,-0.006,-0.072,-0.03,0.024,-0.105,0.411 (active),-0.028,-0.054,0,-0.014,-0.261,-0.015,0.188,0.003
ANP32A (UniProt P39687),-0.003,0.03,0.125,-0.011,-0.039,-0.006,0.002,-0.097,0.012,-0.359 (active),-0.005,0.08,0.063,-0.027,0.026
ANKRD44 isoform 2 (UniProt Q8N8A2),-0.19,-0.03,–,-0.216,–,–,0,–,-0.019,0.025,0.127,0.073,0.005,–,-0.115
ABCC5 (UniProt O15440),–,–,0.105,–,-0.047,-0.003,–,0.035,-0.035,-0.015,0.025,0.042,-0.023,-0.028,-0.036
"ADK, A0A5F9ZH76",-0.267,0.089,–,0.065,–,–,0.487,–,-0.083,–,–,–,–,–,–
"ACAT1, A0A5F9ZHJ0",-0.176,0.063,–,0.024,–,–,0.07,–,–,–,–,–,–,–,–
ACYP2 (UniProt P14621),-0.008,-0.079,–,0.097,–,-0.047,0.009,-0.009,-0.026,0.019,0.066,0.147,-0.081,0.012,–
ACVR1 (UniProt Q04771),-0.11,0.013,0.258,0.476,-0.046,–,-0.309,–,–,–,–,–,–,–,–
ABHD13 (UniProt Q7L211),0.152,-0.186,-0.177,-0.069,0.21,0.121,-0.233,-0.029,0.037,–,0.023,–,–,0.027,-0.12
ABL1 isoform 2 (UniProt P00519),–,0.006,–,0.019,-0.002,-0.074,-0.074,0.08,0.022,-0.009,-0.003,-0.328 (active),-0.019,-0.042,-0.008
ABI1 isoform 6 (UniProt Q8IZP0),–,–,–,–,–,–,–,–,0.113,–,–,–,–,–,-0.115
AGPAT2 (UniProt O15120),-0.044,0.046,–,-0.037,–,0.006,0.029,0.018,–,0.02,-0.234,0.104,-0.026,-0.052,0.063
ALG3 (UniProt Q92685),–,–,-0.049,–,0.068,0.077,–,-0.017,0.092,-0.036,-0.107,0.461 (active),0.285,-0.157,-0.01
ANXA2 (UniProt H0YL33),-0.153,0.008,-0.069,0.074,0.022,0.134,0.199,-0.196,-0.078,0.089,–,-0.153,0.16,0.042,–
ARMCX5 (UniProt Q6P1M9),0.035,0.009,-0.039,0.037,-0.07,–,-0.023,–,0.02,-0.027,-0.233,0.102,0.013,–,0.088
